# Reference: article PMC7862700, “An all-to-all approach to the identification of sequence-specific readers for epigenetic DNA modifications on cytosine”
# How the values were obtained:
# Assay in all cases: DAPPL (digital affinity profiling via proximity ligation, sequencing); 10 mM Tris-HCl pH 7.5, 50 mM NaCl, 1 mM DTT, 4% glycerol, room temperature, 30 min; GST-TFs on glutathione beads, 16-mer random dsDNA library, 0.1% formaldehyde crosslink after washing; high values mean tight binding
# Conditions in all cases: protein: recombinant; tags: N-terminal GST; dsDNA, one strand shown
# [1] = target: T1, ELK1 (Homo sapiens, UniProt P19419 1-428)
# T1 sequence: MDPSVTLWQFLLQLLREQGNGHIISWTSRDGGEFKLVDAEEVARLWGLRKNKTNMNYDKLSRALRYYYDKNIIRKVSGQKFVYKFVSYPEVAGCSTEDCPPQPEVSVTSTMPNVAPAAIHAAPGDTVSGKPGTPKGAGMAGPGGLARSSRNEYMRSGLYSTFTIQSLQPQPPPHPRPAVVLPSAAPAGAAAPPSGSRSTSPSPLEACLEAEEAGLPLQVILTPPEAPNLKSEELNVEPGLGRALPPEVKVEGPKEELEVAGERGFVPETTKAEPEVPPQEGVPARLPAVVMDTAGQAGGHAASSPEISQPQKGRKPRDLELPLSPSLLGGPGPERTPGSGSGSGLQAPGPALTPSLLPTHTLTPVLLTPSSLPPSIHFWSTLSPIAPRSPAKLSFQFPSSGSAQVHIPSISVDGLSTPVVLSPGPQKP
# Summary of the method: (§1)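 Beads coated with glutathione captured GST-fused human transcription factors that had been expressed in yeast, and the factors were then given DNA barcodes and pooled with a tag-only sample. The pools were incubated with 200 nmole of a random double-stranded 16-mer DNA library in Tris/NaCl/DTT/glycerol buffer for 30 min at room temperature, washed, crosslinked with 0.1% formaldehyde and proximity-ligated with BsaI/T4 ligase at 37 °C for 1 h. PCR amplification and Illumina NextSeq500 sequencing came last. Binding signal is each hexamer's read frequency for a factor divided by its frequency for the tag-only sample.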
# [2] = target: T2, GABPA (Homo sapiens, UniProt Q06546 1-454)
# T2 sequence: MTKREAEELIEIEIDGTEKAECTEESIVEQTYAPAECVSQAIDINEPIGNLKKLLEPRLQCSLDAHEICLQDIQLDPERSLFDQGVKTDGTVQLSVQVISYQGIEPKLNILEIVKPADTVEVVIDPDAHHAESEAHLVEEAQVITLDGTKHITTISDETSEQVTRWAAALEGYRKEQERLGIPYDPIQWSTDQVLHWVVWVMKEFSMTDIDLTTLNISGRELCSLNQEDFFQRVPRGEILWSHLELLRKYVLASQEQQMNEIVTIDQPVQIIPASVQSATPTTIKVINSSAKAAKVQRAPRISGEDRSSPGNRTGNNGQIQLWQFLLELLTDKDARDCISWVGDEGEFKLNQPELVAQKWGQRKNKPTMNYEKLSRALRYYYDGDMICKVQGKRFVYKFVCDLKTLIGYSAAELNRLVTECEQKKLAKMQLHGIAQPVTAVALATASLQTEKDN
# Summary of the method: as §1
# [3] = target: T3, ERG (Homo sapiens, UniProt P11308 1-479)
# T3 sequence: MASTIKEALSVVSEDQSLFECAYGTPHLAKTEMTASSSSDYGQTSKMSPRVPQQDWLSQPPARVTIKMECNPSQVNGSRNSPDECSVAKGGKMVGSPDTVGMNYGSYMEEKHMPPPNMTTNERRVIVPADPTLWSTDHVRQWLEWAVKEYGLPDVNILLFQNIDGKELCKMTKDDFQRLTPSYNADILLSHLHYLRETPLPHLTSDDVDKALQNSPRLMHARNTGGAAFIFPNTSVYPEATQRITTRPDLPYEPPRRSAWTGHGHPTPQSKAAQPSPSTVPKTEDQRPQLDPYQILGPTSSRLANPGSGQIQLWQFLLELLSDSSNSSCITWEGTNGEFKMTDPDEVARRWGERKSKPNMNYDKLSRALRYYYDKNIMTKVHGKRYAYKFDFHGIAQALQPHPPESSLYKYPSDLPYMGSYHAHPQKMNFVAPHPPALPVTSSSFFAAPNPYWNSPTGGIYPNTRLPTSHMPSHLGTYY
# Summary of the method: as §1
# [4] = target: ELF1 (Homo sapiens, UniProt P32519 1-619)
# Summary of the method: as §1
# [5] = target: T4, EHF (Homo sapiens, UniProt Q9NZC4 1-300)
# T4 sequence: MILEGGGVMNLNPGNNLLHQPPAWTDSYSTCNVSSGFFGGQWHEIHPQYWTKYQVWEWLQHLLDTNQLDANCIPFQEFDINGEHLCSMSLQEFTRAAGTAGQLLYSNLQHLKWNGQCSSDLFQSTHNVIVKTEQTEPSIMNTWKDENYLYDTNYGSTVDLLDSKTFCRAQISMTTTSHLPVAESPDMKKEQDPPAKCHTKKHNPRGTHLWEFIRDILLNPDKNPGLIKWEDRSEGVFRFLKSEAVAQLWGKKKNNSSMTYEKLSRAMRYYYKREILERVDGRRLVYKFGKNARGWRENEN
# Summary of the method: as §1
# [6] = target: SPIB (Homo sapiens, UniProt Q01892 1-262)
# Summary of the method: as §1
# [7] = target: T5, ELK3 (Homo sapiens, UniProt P41970 1-407)
# T5 sequence: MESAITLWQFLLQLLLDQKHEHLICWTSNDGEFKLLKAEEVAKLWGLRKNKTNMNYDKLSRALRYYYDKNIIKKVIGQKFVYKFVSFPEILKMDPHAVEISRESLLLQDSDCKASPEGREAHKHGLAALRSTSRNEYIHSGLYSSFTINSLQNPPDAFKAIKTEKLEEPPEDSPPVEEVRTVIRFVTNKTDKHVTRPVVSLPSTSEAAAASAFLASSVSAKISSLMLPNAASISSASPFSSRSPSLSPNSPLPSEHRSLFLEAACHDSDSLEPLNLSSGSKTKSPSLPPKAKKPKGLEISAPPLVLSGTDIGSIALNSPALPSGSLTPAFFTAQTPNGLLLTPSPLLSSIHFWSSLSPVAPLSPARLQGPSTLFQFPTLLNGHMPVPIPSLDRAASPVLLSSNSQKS
# Summary of the method: as §1
# [8] = target: T6, SPIC (Homo sapiens, UniProt Q8N5J4 1-248)
# T6 sequence: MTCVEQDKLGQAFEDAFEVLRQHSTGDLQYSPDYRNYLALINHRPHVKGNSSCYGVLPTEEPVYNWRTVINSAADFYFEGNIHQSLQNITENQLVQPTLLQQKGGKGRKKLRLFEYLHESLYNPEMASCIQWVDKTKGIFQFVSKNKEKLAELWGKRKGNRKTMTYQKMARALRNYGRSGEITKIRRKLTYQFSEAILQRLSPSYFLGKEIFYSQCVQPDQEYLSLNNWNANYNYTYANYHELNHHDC
# Summary of the method: as §1
# [9] = target: ELF4 (Homo sapiens, UniProt Q99607 1-663)
# Summary of the method: as §1
# Chain of ELF1 (P32519 whole entry): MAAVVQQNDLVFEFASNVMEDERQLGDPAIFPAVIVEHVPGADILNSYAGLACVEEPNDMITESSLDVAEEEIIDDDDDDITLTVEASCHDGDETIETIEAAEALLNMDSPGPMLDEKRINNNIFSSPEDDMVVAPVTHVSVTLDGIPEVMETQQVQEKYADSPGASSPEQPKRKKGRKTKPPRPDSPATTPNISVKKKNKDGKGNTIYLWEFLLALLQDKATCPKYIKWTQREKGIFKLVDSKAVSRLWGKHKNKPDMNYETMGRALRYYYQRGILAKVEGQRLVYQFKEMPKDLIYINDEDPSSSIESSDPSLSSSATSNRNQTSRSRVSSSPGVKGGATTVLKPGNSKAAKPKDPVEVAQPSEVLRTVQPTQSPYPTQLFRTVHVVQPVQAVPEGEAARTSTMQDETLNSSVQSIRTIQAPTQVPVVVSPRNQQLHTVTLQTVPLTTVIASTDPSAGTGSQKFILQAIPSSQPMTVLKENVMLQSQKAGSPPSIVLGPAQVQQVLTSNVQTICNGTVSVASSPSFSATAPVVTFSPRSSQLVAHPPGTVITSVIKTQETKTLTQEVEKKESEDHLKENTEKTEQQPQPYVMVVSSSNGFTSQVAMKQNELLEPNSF
# Chain of SPIB (Q01892 whole entry): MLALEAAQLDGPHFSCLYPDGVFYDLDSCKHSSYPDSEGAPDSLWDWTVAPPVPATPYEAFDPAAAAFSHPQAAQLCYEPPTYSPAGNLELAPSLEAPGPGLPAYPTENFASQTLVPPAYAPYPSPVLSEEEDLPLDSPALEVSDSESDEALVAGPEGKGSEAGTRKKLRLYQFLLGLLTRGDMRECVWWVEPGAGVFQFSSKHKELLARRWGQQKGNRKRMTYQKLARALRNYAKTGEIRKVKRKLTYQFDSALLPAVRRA
# Chain of ELF4 (Q99607 whole entry): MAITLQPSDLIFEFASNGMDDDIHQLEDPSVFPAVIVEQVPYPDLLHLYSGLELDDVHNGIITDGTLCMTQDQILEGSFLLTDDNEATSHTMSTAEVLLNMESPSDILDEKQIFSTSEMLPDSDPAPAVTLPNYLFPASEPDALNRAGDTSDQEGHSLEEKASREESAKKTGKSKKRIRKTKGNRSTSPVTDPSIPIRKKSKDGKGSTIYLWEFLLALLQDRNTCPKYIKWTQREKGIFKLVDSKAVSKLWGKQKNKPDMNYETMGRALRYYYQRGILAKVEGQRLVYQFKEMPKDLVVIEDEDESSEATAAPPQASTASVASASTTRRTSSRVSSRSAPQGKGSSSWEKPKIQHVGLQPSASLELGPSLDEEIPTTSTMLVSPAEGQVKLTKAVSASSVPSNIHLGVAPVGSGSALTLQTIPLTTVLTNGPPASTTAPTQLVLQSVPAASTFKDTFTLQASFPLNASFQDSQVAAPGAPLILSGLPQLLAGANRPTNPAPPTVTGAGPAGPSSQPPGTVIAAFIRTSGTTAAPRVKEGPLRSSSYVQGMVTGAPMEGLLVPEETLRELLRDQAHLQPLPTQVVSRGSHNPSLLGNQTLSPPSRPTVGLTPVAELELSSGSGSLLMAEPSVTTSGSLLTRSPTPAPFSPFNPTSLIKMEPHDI
sequence,measurement,setting,value
TGATTA,binding signal,[1],"1.17 fold enrichment (6-mer frequency, TF over GST control)"
same,binding signal,[2],"1.1 fold enrichment (6-mer frequency, TF over GST control)"
same,binding signal,[3],"1.02 fold enrichment (6-mer frequency, TF over GST control)"
same,binding signal,[4],"1.09 fold enrichment (6-mer frequency, TF over GST control)"
same,binding signal,[5],"1.11 fold enrichment (6-mer frequency, TF over GST control)"
same,binding signal,[6],"1.07 fold enrichment (6-mer frequency, TF over GST control)"
same,binding signal,[7],"1.07 fold enrichment (6-mer frequency, TF over GST control)"
same,binding signal,[8],"1.17 fold enrichment (6-mer frequency, TF over GST control)"
same,binding signal,[9],"1.07 fold enrichment (6-mer frequency, TF over GST control)"
